From PubChem BioAssay (Tox21) come the findings set out here.

Inconclusive results are not listed. Calls of active or inactive are those of the source. Unless noted, the call rests on the fitted dose curve; in most records, active means well fitted curve in the direction sought with a large enough effect in the repeat runs; inconclusive means weak or mixed curves; inactive means no such curve, though single readings can be large; an effect the other way counts as inactive or inconclusive.

A short description of assay [1]: qHTS assay to identify aromatase inhibitors - cell viability counter screen (AID 743084).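 Further: cells stimulated with testosterone during compound exposure; nearly all actives have a fitted effect of over 55% in size.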
Assay [2] has as its target Aryl hydrocarbon receptor (Homo sapiens) (UniProt P35869). In words: qHTS assay to identify small molecule that activate the aryl hydrocarbon receptor (AhR) signaling pathway (AID 743085). Further: nearly all actives have a fitted effect of over 15% in size. Further: potency means the concentration at half of the fitted maximal effect.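 On activation: HG2L7.5c1 human HepG2 liver cells with stably integrated DRE-driven firefly reporter; series mostly up to about 70 µM.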 Put shortly: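 Compounds were tested in HepG2 hepatocellular carcinoma cells harbouring a stably integrated luciferase gene under control of 20 DREs. Increased reporter signal after 24 h treatment at 37C was taken as AhR activation.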

Assay [3] is described as follows: qHTS assay to identify small molecule that activate the aryl hydrocarbon receptor (AhR) signaling pathway - cell viability counter screen (AID 743086).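 Further: HepG2 liver cells carrying the AhR DRE luciferase reporter; series mostly up to about 70 µM; nearly all actives have a fitted effect of over 45% in size.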 Summed up:
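HepG2-AhR-luc (HG2L7.5c1) cells, 4000/well, were preincubated 5 h at 37C, exposed to compound in qHTS format for 24 hr at 37C, then given CellTiter-Fluor for 30 min; viability was read as fluorescence in the reporter wells.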

The target in assay [4] is Peroxisome proliferator-activated receptor gamma (Homo sapiens) (UniProt P37231). Nature of the assay: qHTS assay to identify small molecule agonists of the peroxisome proliferator-activated receptor gamma (PPARg) signaling pathway (AID 743094; active means well fitted activation curve with a large enough effect in the signal ratio in the repeat runs, not every such curve was filed as active; the % refers to the signal ratio). Put shortly: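 Agonist activity was taken from a beta-lactamase reporter (FRET substrate, 1 h at room temperature) in HEK293H cells carrying a PPARg UAS-bla construct. Compounds in DMSO were incubated 17 h at 37C after a 5 h cell pre-incubation.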
Chain of Peroxisome proliferator-activated receptor gamma (Homo sapiens) (P37231 whole entry, looked up): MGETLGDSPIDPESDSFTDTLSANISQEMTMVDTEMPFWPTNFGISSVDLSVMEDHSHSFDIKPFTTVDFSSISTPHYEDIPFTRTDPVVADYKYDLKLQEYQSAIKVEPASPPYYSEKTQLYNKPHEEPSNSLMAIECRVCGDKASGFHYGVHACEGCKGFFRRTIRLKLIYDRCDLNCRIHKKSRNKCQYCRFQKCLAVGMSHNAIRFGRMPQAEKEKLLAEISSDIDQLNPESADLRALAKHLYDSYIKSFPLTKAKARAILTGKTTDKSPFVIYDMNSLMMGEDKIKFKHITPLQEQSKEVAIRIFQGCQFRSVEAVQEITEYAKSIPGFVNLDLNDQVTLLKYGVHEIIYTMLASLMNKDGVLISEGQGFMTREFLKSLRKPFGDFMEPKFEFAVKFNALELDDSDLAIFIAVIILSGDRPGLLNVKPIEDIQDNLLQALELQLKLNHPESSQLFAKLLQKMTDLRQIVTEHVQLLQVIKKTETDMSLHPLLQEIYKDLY

Assay [5] has the same target. Nature of the assay: qHTS assay to identify small molecule antagonists of the peroxisome proliferator-activated receptor gamma (PPARg) signaling pathway (AID 743191; calls by dose curve; further: series mostly up to about 63 µM; nearly all actives have a fitted effect of over 30% in size). Put shortly:
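GeneBLAzer PPARg UAS-bla HEK293H cells carrying a UAS-driven beta-lactamase reporter were plated at 3000 cells/well, preincubated 5 h at 37C, then given compound for 17 h at 37C; LiveBLAzer B/G FRET substrate was read after 1 h at room temperature.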

A short description of assay [6]: qHTS assay to identify small molecule antagonists of the peroxisome proliferator-activated receptor gamma (PPARg) signaling pathway - cell viability counter screen (AID 743194). Further: nearly all actives have a fitted effect of over 55% in size. Put shortly:
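PPARg-UAS-bla HEK293H cells were plated, rested 5 h at 37 C, then treated with compounds plus rosiglitazone (50 nM final) for 17 h at 37 C; viability was then read by CellTiter-Glo luminescence after 30 min at room temperature.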

The nature of assay [7]: qHTS assay for small molecule agonists of the antioxidant response element (ARE) signaling pathway - cell viability counter screen (AID 743203; calls by dose curve; further: nearly all actives have a fitted effect of over 55% in size). Summed up: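 Viability counter screen: CellTiter-Glo luminescence, read after 30 min at room temperature, in ARE-bla HepG2 wells. Compound exposure lasted 16 h at 37C/5% CO2, following a 5 h pre-incubation of the cells after plating.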

Assay [8] in a line: qHTS assay for small molecule activators of the heat shock response signaling pathway - cell viability counter screen (AID 743209). Further: nearly all actives have a fitted effect of over 50% in size. Put shortly: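 Cytotoxicity counter screen run in the same wells as the heat-shock bla reporter assay: HeLa HSE-bla cells, 5 h compound exposure at 37 C, viability read by CellTiter-Glo luminescence.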
Assay [9] can be described thus: qHTS assay to identify small molecule agonists of the peroxisome proliferator-activated receptor delta (PPARd) signaling pathway - cell viability counter screen (AID 743211). Further: nearly all actives have a fitted effect of over 55% in size. Put shortly:
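Counter screen for cytotoxicity run in parallel with the PPARd reporter screen. Beta-lactamase reporter HEK293H cells exposed to compounds 17 h; ATP-based CellTiter-Glo luminescence quantified viability.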

Assay [10] concerns the target Peroxisome proliferator-activated receptor delta (Homo sapiens) (UniProt Q03181). Nature of the assay: qHTS assay to identify small molecule agonists of the peroxisome proliferator-activated receptor delta (PPARd) signaling pathway (AID 743212; calls by dose curve). Put shortly:
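Beta-lactamase reporter read by fluorescence (LiveBLAzer B/G FRET, 2 h, room temperature). Test agents, in DMSO, incubated at 37 C with PPARd-bla HEK293H cells.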

Assay [11] can be described thus: qHTS assay to identify small molecule antagonists of the peroxisome proliferator-activated receptor delta (PPARd) signaling pathway - cell viability counter screen (AID 743213). Further: nearly all actives have a fitted effect of over 50% in size. Put shortly: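 Same-well viability: cells pre-incubated 5 h, dosed with compound plus 300 nM L165041, kept 17 h at 37 C, FRET substrate 2 h RT, then CellTiter-Glo 30 min RT and luminescence.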

In assay [12] the target is Peroxisome proliferator-activated receptor delta (Homo sapiens) (UniProt Q03181). In words: qHTS assay to identify small molecule antagonists of the peroxisome proliferator-activated receptor delta (PPARd) signaling pathway (AID 743215; active means well fitted inhibition curve with a large enough effect in the signal ratio in the repeat runs, not every such curve was filed as active; the % refers to the signal ratio;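 further: cells stimulated with agonist L165041 at 300 nM final during compound exposure; series mostly up to about 62 µM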). Summed up: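 Agonist L165041 (300 nM final) added with compound to PPARd-bla HEK293H UAS-bla reporter cells; 17 h incubation at 37 C. Read-out: LiveBLAzer FRET substrate, 2 h at room temperature, fluorescence intensity.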
Chain of Peroxisome proliferator-activated receptor delta (Homo sapiens) (Q03181 whole entry, looked up): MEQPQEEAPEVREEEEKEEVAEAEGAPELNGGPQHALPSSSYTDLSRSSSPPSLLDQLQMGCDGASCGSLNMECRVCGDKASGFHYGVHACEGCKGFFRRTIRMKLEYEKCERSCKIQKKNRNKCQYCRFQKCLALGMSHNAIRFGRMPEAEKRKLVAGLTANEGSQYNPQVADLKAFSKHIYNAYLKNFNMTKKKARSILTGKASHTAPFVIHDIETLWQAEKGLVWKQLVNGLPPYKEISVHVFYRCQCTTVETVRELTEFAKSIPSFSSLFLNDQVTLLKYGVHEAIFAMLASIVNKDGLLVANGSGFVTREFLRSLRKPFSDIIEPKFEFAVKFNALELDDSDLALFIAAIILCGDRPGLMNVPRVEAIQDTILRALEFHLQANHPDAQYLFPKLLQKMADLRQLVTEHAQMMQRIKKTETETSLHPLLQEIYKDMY

The nature of assay [13]: qHTS assay to identify small molecule agonists of the farnesoid-X-receptor (FXR) signaling pathway - cell viability counter screen (AID 743218). Further: nearly all actives have a fitted effect of over 45% in size. Put shortly:
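Viability counter screen in the same wells: CellTiter-Glo luminescence, 30 min room-temperature incubation, measured after the beta-lactamase read. Cells were GeneBLAzer FXR-UAS-bla HEK 293T, compound-treated 16 h at 37C.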

A short description of assay [14]: qHTS assay to identify small molecule antagonists of the farnesoid-X-receptor (FXR) signaling pathway - cell viability counter screen (AID 743221; active means well fitted cell-killing curve with a large enough effect in the repeat runs, not every such curve was filed as active; further: nearly all actives have a fitted effect of over 50% in size). Summed up: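 Multiplexed counter screen: viability of FXR-bla HEK 293T cells under agonist stimulation by chenodeoxycholic acid (50 uM, final) and test compound for 16 h at 37 C, measured by CellTiter-Glo luminescence in the reporter wells.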

The target of assay [15] is Vitamin D3 receptor (Homo sapiens) (UniProt P11473). Nature of the assay: qHTS assay to identify small molecule agonists of the vitamin D receptor (VDR) signaling pathway (AID 743222; calls by dose curve). Summed up: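 Agonist mode, beta-lactamase reporter: fluorescence from LiveBLAzer B/G FRET substrate (2 h, room temperature) read after 16 h compound treatment at 37 C of VDR-bla cells, which were pre-incubated 4 h after seeding.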
Chain of Vitamin D3 receptor (Homo sapiens) (P11473 whole entry, looked up): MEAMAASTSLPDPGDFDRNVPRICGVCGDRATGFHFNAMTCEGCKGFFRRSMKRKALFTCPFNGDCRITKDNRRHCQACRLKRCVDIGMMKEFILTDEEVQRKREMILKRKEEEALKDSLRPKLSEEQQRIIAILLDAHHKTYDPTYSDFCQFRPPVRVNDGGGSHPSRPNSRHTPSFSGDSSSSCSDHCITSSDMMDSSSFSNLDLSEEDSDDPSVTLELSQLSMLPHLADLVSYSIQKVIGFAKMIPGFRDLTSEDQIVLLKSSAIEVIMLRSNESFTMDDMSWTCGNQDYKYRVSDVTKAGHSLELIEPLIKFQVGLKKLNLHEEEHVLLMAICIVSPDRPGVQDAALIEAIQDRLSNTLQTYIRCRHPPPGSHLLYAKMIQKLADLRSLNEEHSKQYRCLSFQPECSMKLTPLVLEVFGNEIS

The target is the same in assay [16]. In words: qHTS assay to identify small molecule antagonists of the vitamin D receptor (VDR) signaling pathway (AID 743223; active means well fitted inhibition curve with a large enough effect in the signal ratio in the repeat runs, not every such curve was filed as active; the % refers to the signal ratio). Summed up: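 Cells carrying a VDR-driven beta-lactamase reporter (VDR-bla) were co-treated with compound and 3 nM final 1alpha,25-dihydroxyvitamin D3 for 16 h at 37C; reporter activity was measured as FRET substrate fluorescence after 2 h at room temperature.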

The nature of assay [17]: qHTS assay for small molecule agonists of the antioxidant response element (ARE) signaling pathway (AID 743202; active means well fitted activation curve with a large enough effect in the signal ratio in the repeat runs, not every such curve was filed as active; the % refers to the signal ratio). Summed up: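 Following a 16 h, 37 C exposure of reporter HepG2 cells (ARE-driven beta-lactamase, 2,000 cells/well) to compounds, FRET substrate was applied for 2 h at room temperature and fluorescence intensity recorded.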
A short description of assay [18]: qHTS assay for small molecule activators of the heat shock response signaling pathway (AID 743210; active means well fitted activation curve with a large enough effect in the signal ratio in the repeat runs, with a control signal flat, not every such curve was filed as active; the % refers to the signal ratio; further: series mostly up to about 63 µM). Put shortly: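 Heat shock element–beta-lactamase HeLa reporter cells; qHTS with compounds for 5 h at 37 C; detection by FRET substrate fluorescence after 2.5 h at RT.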
In assay [19] the target is Bile acid receptor (Homo sapiens) (UniProt Q96RI1). In words: qHTS assay to identify small molecule antagonists of the farnesoid-X-receptor (FXR) signaling pathway (AID 743217; active means well fitted inhibition curve with a large enough effect in the signal ratio in the repeat runs, not every such curve was filed as active; the % refers to the signal ratio). Summed up: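 Antagonist mode: chenodeoxycholic acid at 50 uM final stimulates a UAS-driven beta-lactamase reporter in HEK 293T FXR-bla cells during 16 h, 37C compound exposure. Read-out is FRET substrate fluorescence after 2 h at room temperature.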
Chain of Bile acid receptor (Homo sapiens) (Q96RI1 whole entry, looked up): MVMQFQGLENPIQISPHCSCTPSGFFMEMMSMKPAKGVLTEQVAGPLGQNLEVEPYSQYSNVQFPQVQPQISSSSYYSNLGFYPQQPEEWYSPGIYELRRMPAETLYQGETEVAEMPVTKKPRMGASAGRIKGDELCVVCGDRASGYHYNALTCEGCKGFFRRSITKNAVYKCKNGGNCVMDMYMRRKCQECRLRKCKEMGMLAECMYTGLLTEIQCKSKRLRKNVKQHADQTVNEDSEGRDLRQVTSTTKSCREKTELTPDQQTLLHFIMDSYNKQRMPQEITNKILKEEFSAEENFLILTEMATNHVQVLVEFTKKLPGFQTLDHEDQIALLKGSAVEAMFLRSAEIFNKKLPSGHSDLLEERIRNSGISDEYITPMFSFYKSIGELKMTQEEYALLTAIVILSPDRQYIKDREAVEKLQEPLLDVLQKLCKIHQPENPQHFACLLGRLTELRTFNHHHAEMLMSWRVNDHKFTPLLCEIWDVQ

Assay [20] shares this target. In words: qHTS assay to identify small molecule agonists of the farnesoid-X-receptor (FXR) signaling pathway (AID 743220; active means well fitted activation curve with a large enough effect in the signal ratio in the repeat runs, not every such curve was filed as active; the % refers to the signal ratio). Put shortly: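 FXR-UAS-bla HEK 293T cells carrying a UAS-driven beta-lactamase reporter were plated for 5 h at 37C/5% CO2, then exposed to DMSO-dissolved Tox21 10K compounds for 16 h at 37C. A LiveBLAzer B/G FRET substrate was loaded for 2 h at room temperature before fluorescence reading.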

Chain of Aryl hydrocarbon receptor (Homo sapiens) (P35869 whole entry, looked up): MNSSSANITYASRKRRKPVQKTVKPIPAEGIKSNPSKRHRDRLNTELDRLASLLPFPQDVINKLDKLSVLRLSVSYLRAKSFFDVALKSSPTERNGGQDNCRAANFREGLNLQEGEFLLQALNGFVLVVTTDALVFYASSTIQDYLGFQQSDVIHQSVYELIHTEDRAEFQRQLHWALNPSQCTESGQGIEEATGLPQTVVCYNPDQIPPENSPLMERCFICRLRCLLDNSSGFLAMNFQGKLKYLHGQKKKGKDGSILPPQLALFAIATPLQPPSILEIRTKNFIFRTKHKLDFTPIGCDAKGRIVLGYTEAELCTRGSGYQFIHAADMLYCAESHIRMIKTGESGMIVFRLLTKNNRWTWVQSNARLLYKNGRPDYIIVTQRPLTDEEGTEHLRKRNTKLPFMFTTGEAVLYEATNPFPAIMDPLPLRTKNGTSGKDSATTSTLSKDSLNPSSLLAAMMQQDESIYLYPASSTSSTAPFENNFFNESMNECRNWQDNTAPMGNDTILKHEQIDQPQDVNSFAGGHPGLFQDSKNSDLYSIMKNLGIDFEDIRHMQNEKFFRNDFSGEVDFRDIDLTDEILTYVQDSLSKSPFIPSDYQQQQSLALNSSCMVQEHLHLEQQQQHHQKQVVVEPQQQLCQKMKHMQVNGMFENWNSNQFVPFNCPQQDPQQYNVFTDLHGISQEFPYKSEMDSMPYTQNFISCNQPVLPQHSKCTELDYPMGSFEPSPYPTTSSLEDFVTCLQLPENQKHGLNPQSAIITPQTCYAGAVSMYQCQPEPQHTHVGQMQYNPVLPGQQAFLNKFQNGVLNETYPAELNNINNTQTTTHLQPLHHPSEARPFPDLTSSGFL

With `CC(=O)/C=C/C1C(C)=CCC(C)C1(C)C` (stereo not drawn), the Potency entry in [1], in assay [2], in assay [3], in assay [5] and in [13] was “inactive” throughout. The outcome in assay [4], in assay [6], in [7], in assay [8], in [9] and in assay [10] was inactive. The call in assay [11], in assay [12], in assay [14], in assay [15] and in assay [16] was inactive.
Regarding `BrCCCCCBr`, the Potency entry in assay [1], in [2], in assay [3], in assay [17], in assay [19] and in assay [13] was “inactive” throughout. Further, in assay [20], the Potency entry was “inactive”. For the same compound, the compound was called inactive in assay [4], in assay [6], in [7], in assay [8], in [18] and in assay [9]. In addition, the result in assay [10], in [11], in assay [12], in [14], in assay [15] and in assay [16] was inactive.
As for `COCCOCCOCCOCCO`, the Potency result in assay [1], in [2], in [3], in assay [17], in [19] and in [13] was “inactive” each time. In addition, in assay [20], the Potency entry was “inactive”. Moreover, the compound was called inactive in [4], in assay [6], in assay [7], in assay [8], in assay [18] and in assay [9]. In addition, the outcome in assay [10], in assay [11], in assay [12] and in assay [14] was inactive.
On to `CCC(C=O)CC`, for which the Potency result in assay [1], in assay [2], in assay [3], in assay [5], in assay [17] and in assay [19] was “inactive” in each case. The Potency result in assay [13] and in assay [20] was “inactive” each time. Also, the compound was classed as inactive in [4], in assay [7], in [8], in assay [9], in assay [10] and in assay [11]. Further, the result in assay [12], in assay [14] and in assay [16] was inactive.
With `O=C(Nc1ccc(Cl)c(Cl)c1)C1CC1`, the Potency result in assay [1], in assay [3], in assay [5] and in [13] was “inactive” each time. In addition, the Potency in assay [2] is 29.8 µM (active). For the same compound, the outcome in assay [4], in assay [7], in assay [8], in assay [18], in assay [9] and in assay [10] was inactive. The call in assay [11], in assay [12], in assay [14] and in assay [16] was inactive.
As to `Cc1cc(C(C)(C)C)c(O)c(C)c1CC1=NCCN1`, the Potency entry in [1], in assay [2], in assay [3], in assay [5] and in assay [13] was “inactive” each time. Besides, the compound was classed as inactive in assay [4], in assay [6], in assay [7], in assay [8], in assay [18] and in assay [10]. Further, the call in assay [11] and in assay [14] was inactive.
For the compound `CC(C)(C)NC(N)=O`, the Potency entry in assay [1], in assay [2], in [3] and in [5] was “inactive” throughout. Moreover, the compound was classed as inactive in assay [4], in assay [6], in assay [7], in assay [18], in assay [9] and in assay [11]. The result in [12], in assay [14], in [15] and in assay [16] was inactive.
Consider `COC(=O)CCCCCCCC(=O)OC`, for which the Potency result in [1], in assay [2], in assay [3], in [5] and in assay [13] was “inactive” in each case. In addition, the result in [4], in assay [6], in [7], in assay [8], in assay [11] and in assay [14] was inactive. Also, the result in assay [15] and in assay [16] was inactive.
Consider `Cc1cc(Cl)c(C)cc1Cl`, for which the Potency entry in [1], in assay [2], in [3], in assay [5] and in assay [13] was “inactive” throughout. In addition, the compound was called inactive in assay [4], in [6], in assay [7], in assay [8], in assay [18] and in [9]. Besides, the outcome in assay [14] and in assay [15] was inactive.
In the case of `CN(C)c1ccc(C=O)cc1`, the Potency entry in [1], in assay [2], in [3], in [5], in assay [19] and in assay [13] was “inactive” each time. Further, the Potency entry in [20] is “inactive”. Further, the compound was classed as inactive in assay [4], in [6], in [7], in assay [18], in assay [9] and in assay [11]. The outcome in [12], in assay [14] and in assay [15] was inactive.
As to `CCC(CC)CO`, the Potency result in [1], in assay [2], in assay [3], in assay [5] and in assay [17] was “inactive” each time. The outcome in [4], in assay [7], in [8], in assay [9], in [10] and in assay [11] was inactive. Besides, the call in [12], in [14], in assay [15] and in assay [16] was inactive.
Consider `CCCCNC1CC(C)(C)NC(C)(C)C1`, for which the Potency entry in assay [1], in [2], in assay [3], in assay [5] and in assay [13] was “inactive” throughout. Further, the call in assay [4], in assay [7], in assay [8], in assay [9], in [10] and in assay [11] was inactive. The call in assay [12], in [14], in assay [15] and in assay [16] was inactive.
With `O=C(OCC(COC(=O)c1cccnc1)(COC(=O)c1cccnc1)COC(=O)c1cccnc1)c1cccnc1`, the Potency result in [1], in assay [2], in [3], in assay [5] and in [13] was “inactive” throughout. Besides, the outcome in assay [4], in assay [6], in [7], in [18], in assay [9] and in assay [10] was inactive. In addition, the compound was called inactive in assay [11], in [12], in assay [14] and in assay [16].
